In PubChem BioAssay (NCATS):
A number with no mark means an inactive call. Results filed as inconclusive are left out. Calls of active or inactive are those of the source. The call rests on the fitted dose curve; in most records, active means well fitted curve in the direction sought with a large enough effect; inconclusive means small, poorly fitted or top-dose-only effect, or another doubt; inactive means no such curve, though single readings can be large; an effect the other way counts as inactive or inconclusive.

Test system: not listed separately
Experiment: Cell Viability - LYMP2-022 (AID 987);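 further: cells exposed to compound for 24 hr; nearly all actives have a fitted effect of over 55% in size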; further: potency means the concentration at half of the fitted maximal effect;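 on viability change, negative = cytotoxic: 0% = DMSO alone and full effect = tetraoctylammonium bromide at 92 µM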
Settings: LYMP2-022 lymphoblastoid cell viability; series mostly up to 92.2 µM; viability change, negative = cytotoxic: at the top concentration
Procedure, shortened: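 Acute toxicity in a human lymphoblastoid line is scored as decreased intracellular ATP after 24 hr compound treatment at 37 C. ATP is measured by CellTiter-Glo luminescence; curves are fitted with the Hill equation to give AC50.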
For `CCCC(C)(COC(N)=O)COC(=O)NC(C)C` (centres undefined), the “viability change, negative = cytotoxic” value was -9.12%.
In the case of `N[C@@H](Cc1ccc(N(CCCl)CCCl)cc1)C(=O)O`, the Potency is reported as 15.8 µM (active).
In the case of `c1ccc2c(c1)Nc1ccccc1S2`, the “viability change, negative = cytotoxic” value is reported as -5.61%.
With `Oc1ccc(Cl)cc1Cc1ccccc1` the “viability change, negative = cytotoxic” value was -0.572%.
In the case of `Oc1ccccc1-c1ccccc1`, the “viability change, negative = cytotoxic” value is reported as -22.2%.
In the case of `CNCC(O)c1ccc(O)cc1` (centres undefined), the “viability change, negative = cytotoxic” value is reported as -1.16%.
In the case of `OCCOc1ccccc1`, the “viability change, negative = cytotoxic” value is reported as 0.606%.
With `CCOP(=S)(OCC)Oc1cc(C)nc(C(C)C)n1` the “viability change, negative = cytotoxic” value was -15.6%.

Test system: not listed separately
Experiment: Cell Viability - LYMP2-026 (AID 989);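 further: cells exposed to compound for 24 h at 37 °C; on the % scale 0 is the no-effect control and ±100 the full control effect; nearly all actives have a fitted effect of over 50% in size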
Settings: LYMP2-026 lymphoblastoid cell viability, qHTS; series mostly up to 92.2 µM; activity change, negative = cytotoxic: at the top concentration
Procedure, shortened: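 Concentration-dependent loss of intracellular ATP in human lymphoblastoid cells after 24 hr at 37 C, quantified by luciferase luminescence. AC50 derived from standard Hill equation.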
With `CCCC(C)(COC(N)=O)COC(=O)NC(C)C` (centres undefined) the “activity change, negative = cytotoxic” value was -1.11%.
With `c1ccc2c(c1)Nc1ccccc1S2` the “activity change, negative = cytotoxic” value was -1.45%.
In the case of `Oc1ccc(Cl)cc1Cc1ccccc1`, the “activity change, negative = cytotoxic” value is reported as -1.53%.
In the case of `Oc1ccccc1-c1ccccc1`, the “activity change, negative = cytotoxic” value is reported as 7.11%.
With `CNCC(O)c1ccc(O)cc1` (centres undefined) the “activity change, negative = cytotoxic” value was -0.319%.
In the case of `OCCOc1ccccc1`, the “activity change, negative = cytotoxic” value is reported as 0.865%.
For `CCOP(=S)(OCC)Oc1cc(C)nc(C(C)C)n1`, the “activity change, negative = cytotoxic” value was -6.59%.

Biological target: Alpha-galactosidase A (Homo sapiens) (UniProt P06280)
Sequence (P06280 whole entry, looked up): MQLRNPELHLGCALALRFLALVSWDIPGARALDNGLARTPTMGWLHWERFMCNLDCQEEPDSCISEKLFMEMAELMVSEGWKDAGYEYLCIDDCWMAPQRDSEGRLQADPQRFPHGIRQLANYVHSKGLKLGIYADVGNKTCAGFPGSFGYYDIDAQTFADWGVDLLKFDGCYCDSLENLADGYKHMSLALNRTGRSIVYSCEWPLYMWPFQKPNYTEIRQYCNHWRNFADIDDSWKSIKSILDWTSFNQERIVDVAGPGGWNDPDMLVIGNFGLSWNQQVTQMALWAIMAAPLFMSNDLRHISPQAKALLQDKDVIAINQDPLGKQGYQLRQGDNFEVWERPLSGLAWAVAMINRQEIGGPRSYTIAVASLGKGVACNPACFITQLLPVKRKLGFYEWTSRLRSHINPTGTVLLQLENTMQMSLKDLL
Experiment: Counterscreen for Glucocerebrosidase Inhibitors: qHTS Assay for Human alpha-Galactosidase at pH 4.5 (AID 992); further: 0% is about no effect
Settings: purified enzyme, fluorogenic substrate; series mostly up to 76.9 µM; activity change, negative = inhibition: at the top concentration
Procedure, shortened: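 Enzyme at 2 nM final was combined with compound (0.7 nM to 77 uM) and 80 uM 4-methylumbelliferyl alpha-D-galactopyranoside in 50 mM citric acid, 0.005% Tween-20, pH 4.5. After 20 min at room temperature, fluorescence was read (Ex 365/Em 440 nm); AC50 came from Hill fits.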
With `N#CC(C#N)=Cc1ccc(O)c(O)c1` the “activity change, negative = inhibition” value was -0.911%.
For `N[C@@H]1C[C@H]1c1ccccc1`, the “activity change, negative = inhibition” value was -0.387%.
For `O=c1[nH]c2ccccc2n1C1CCN(CCCC(c2ccc(F)cc2)c2ccc(F)cc2)CC1`, the “activity change, negative = inhibition” value was -15.7%.
For `O=c1[nH]c2ccccc2n1CCCN1CCC(n2c(=O)[nH]c3cc(Cl)ccc32)CC1`, the “activity change, negative = inhibition” value was -2.89%.
In the case of `CCCC(C)(COC(N)=O)COC(=O)NC(C)C` (centres undefined), the “activity change, negative = inhibition” value is reported as -1.32%.
For `NCC1(CC(=O)O)CCCCC1`, the “activity change, negative = inhibition” value was -1.21%.
With `CCCN1CCC[C@@H]2Cc3nc(N)ncc3C[C@H]21` the “activity change, negative = inhibition” value was -1.16%.
For `NCC(CC(=O)O)c1ccc(Cl)cc1` (centres undefined), the “activity change, negative = inhibition” value was -1.28%.
For `Clc1cccc(N2CCNCC2)c1`, the “activity change, negative = inhibition” value was -2.63%.
With `NN=C(N)N` the outcome was “inactive”.
With `CNCC(O)c1ccc(O)cc1` (centres undefined) the “activity change, negative = inhibition” value was 1.15%.

Test system: not listed separately
Experiment: Cell Viability - LYMP1-002 - Assay at 24 hr (AID 993); further: potency means the concentration at half of the fitted maximal effect; on activity change, negative = cytotoxicity: on the % scale 0 is the no-effect control and ±100 the full control effect
Settings: LYMP1-002 lymphoblastoid cells viability; series mostly up to 92.2 µM; activity change, negative = cytotoxicity: at the top concentration
Procedure, shortened: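 qHTS, LYMP1-002 lymphoblastoid, 24 h cpd, 37 C, CellTiter-Glo ATP luminescence; AC50 via Hill eq.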
With `CCCC(C)(COC(N)=O)COC(=O)NC(C)C` (centres undefined) the “activity change, negative = cytotoxicity” value was 3.5%.
In the case of `N[C@@H](Cc1ccc(N(CCCl)CCCl)cc1)C(=O)O`, the “activity change, negative = cytotoxicity” value is reported as -0.214%.
In the case of `c1ccc2c(c1)Nc1ccccc1S2`, the “activity change, negative = cytotoxicity” value is reported as -3.96%.
For `Oc1ccc(Cl)cc1Cc1ccccc1`, the “activity change, negative = cytotoxicity” value was 7.47%.
With `Oc1ccccc1-c1ccccc1` the “activity change, negative = cytotoxicity” value was -0.384%.
For `CNCC(O)c1ccc(O)cc1` (centres undefined), the “activity change, negative = cytotoxicity” value was 8.91%.
For `OCCOc1ccccc1`, the “activity change, negative = cytotoxicity” value was 1.54%.
With `CCOP(=S)(OCC)Oc1cc(C)nc(C(C)C)n1` the “activity change, negative = cytotoxicity” value was -4.38%.
For `CC(=O)Oc1ccccc1C(=O)Nc1ncc([N+](=O)[O-])s1`, the Potency was 39.8 µM (active).

Test system: not listed separately
Experiment: Cell Viability - LYMP1-002 - Assay at 40 hr (AID 994); further: nearly all actives have a fitted effect of over 60% in size; further: potency means the concentration at half of the fitted maximal effect;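 on viability change, negative = cytotoxic: 0% = DMSO only and full inhibition = 92 µM tetraoctylammonium bromide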
Settings: LYMP1-002 lymphoblastoid cell viability; series mostly up to 92.2 µM; viability change, negative = cytotoxic: at the top concentration
Procedure, shortened: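 Viability in the human lymphoblastoid line was measured as intracellular ATP via CellTiter-Glo after 40 hr compound exposure. Tetraoctylammonium bromide served as positive control.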
With `CCCC(C)(COC(N)=O)COC(=O)NC(C)C` (centres undefined) the “viability change, negative = cytotoxic” value was -7.59%.
For `N[C@@H](Cc1ccc(N(CCCl)CCCl)cc1)C(=O)O`, the “viability change, negative = cytotoxic” value was -1.24%.
For `c1ccc2c(c1)Nc1ccccc1S2`, the “viability change, negative = cytotoxic” value was -6.24%.
With `Oc1ccc(Cl)cc1Cc1ccccc1` the “viability change, negative = cytotoxic” value was -2.05%.
For `Oc1ccccc1-c1ccccc1`, the “viability change, negative = cytotoxic” value was -7.45%.
With `CNCC(O)c1ccc(O)cc1` (centres undefined) the “viability change, negative = cytotoxic” value was -0.795%.
With `OCCOc1ccccc1` the “viability change, negative = cytotoxic” value was -5.5%.
For `CCOP(=S)(OCC)Oc1cc(C)nc(C(C)C)n1`, the “viability change, negative = cytotoxic” value was -3.77%.
For `CC(=O)Oc1ccccc1C(=O)Nc1ncc([N+](=O)[O-])s1`, the Potency was 39.8 µM (active).
